The antibiotic and cytotoxicity screens of Wong et al. (2023)
Out of some 39,000 compounds screened, about 3,300 (8.5%) were called active. For the sample, actives were picked, then their nearest neighbours and some compounds at random.

System: HepG2
Test: cytotoxicity call (relative viability < 0.9)
Conditions: 10 µM

SMILES	cytotoxicity call
CCOc1ccc(Cc2nccc3cc(OCC)c(OCC)cc23)cc1OCC.Cl	active
O=C(NC1Cc2ccccc2C1)[C@@H]1[C@@H](CO)[C@@H]2Cn3c(cccc3=O)[C@@H]2N1C(=O)c1cnccn1	inactive
COc1ccc(NC(=O)Nc2ccc3c(c2)C(=O)N([C@@H](C)CO)C[C@H](C)[C@H](CN(C)C(=O)Nc2ccc4c(c2)OCO4)OCCCC[C@H](C)O3)cc1	inactive
C[C@@H]1CN([C@@H](C)CO)C(=O)Cc2cc(NS(=O)(=O)c3cccs3)ccc2O[C@H]1CN(C)Cc1ccncc1	inactive
Cc1nc(-c2ccncc2)sc1CN	inactive
C[C@@H]1CN([C@H](C)CO)C(=O)c2cc(NC(=O)CCCN(C)C)ccc2O[C@@H]1CN(C)S(=O)(=O)c1ccccc1	inactive
C[C@@H]1CCCCO[C@@H](CN(C)C(=O)Nc2ccc(F)cc2)[C@@H](C)CN([C@@H](C)CO)C(=O)c2cc(NC(=O)NC3CCCCC3)ccc2O1	active
COc1ccc2c3c([nH]c2c1)[C@@H](CO)N(C[C@]13CCN(CC1)CC1CCCC1)C(=O)Nc1cccc(c1)F	active
COCC#Cc1ccc2c(c1)O[C@H](CN(C)C(=O)C1CCCCC1)[C@@H](C)CN([C@@H](C)CO)S2(=O)=O	inactive
COCCNC(=O)C[C@@H]1C[C@@H]2c3cc(NS(C)(=O)=O)ccc3O[C@@H]2[C@@H](CO)O1	inactive
Cc1ccc(S(=O)(=O)Nc2ccc3c(c2)C(=O)N([C@@H](C)CO)C[C@H](C)[C@@H](CN(C)C(=O)Cc2ccccc2)OCCCC[C@@H](C)O3)cc1	active
Cc1ccc(S(=O)(=O)Nc2ccc3c(c2)C(=O)N([C@@H](C)CO)C[C@H](C)[C@H](CN(C)CC2CCCCC2)OCCCC[C@H](C)O3)cc1	inactive
C[C@H]1CN([C@@H](C)CO)S(=O)(=O)c2ccc(C3=CCCC3)cc2O[C@H]1CN(C)C(=O)Cc1ccncc1	inactive
O=C(CCCCCCC(=O)Nc1ccc([C@H]2C[C@H](c3ccccc3)O[C@H](c3ccc(Oc4ccccc4)cc3)O2)cc1)NO	inactive
C[C@@H]1CN([C@H](C)CO)C(=O)c2cccc(NC(=O)c3ccncc3)c2O[C@H]1CN(C)C(=O)Nc1ccc2c(c1)OCO2	inactive
C[C@@H]1CN([C@@H](C)CO)S(=O)(=O)c2ccc(-c3ccc(C(=O)N(C)C)cc3)cc2O[C@H]1CN(C)C(=O)C1CCC1	inactive
C[C@H](CO)N1C[C@H](C)[C@@H](CN(C)Cc2ccc3c(c2)OCO3)OCCCC[C@H](C)Oc2ccc(NC(=O)C3CCCCC3)cc2C1=O	inactive
C[C@H]1CN([C@@H](C)CO)S(=O)(=O)c2ccc(C#CC3(O)CCCC3)cc2O[C@H]1CN(C)C(=O)Nc1cccc(F)c1	inactive
C[C@@H]1CCCCO[C@@H](CN(C)C(=O)c2ccccc2)[C@H](C)CN([C@@H](C)CO)C(=O)c2cc(NC(=O)Cc3ccccc3)ccc2O1	inactive
Cc1noc(C)c1S(=O)(=O)Nc1cccc2c1O[C@@H](CN(C)S(=O)(=O)c1ccccc1)[C@@H](C)CN([C@@H](C)CO)C2=O	inactive

SMILES	cytotoxicity call
C[C@H](CO)N1C[C@H](C)[C@H](CN(C)C(=O)NC2CCCCC2)OCc2ccccc2-c2c(n(C)c3ccccc23)C1=O	active
C[C@H](CO)N1C[C@H](C)[C@H](CN(C)C(=O)Nc2ccc(C(F)(F)F)cc2)OCCCC[C@H](C)Oc2ccc(NS(=O)(=O)c3ccc(F)cc3)cc2C1=O	inactive
COc1ccc(NC(=O)N(C)C[C@H]2OCCCC[C@H](C)Oc3ccc(NC(=O)Nc4ccccc4)cc3C(=O)N([C@@H](C)CO)C[C@@H]2C)cc1	inactive
C[C@H](N)c1ccc(Cl)cc1	inactive
CO[C@H]1CN(C)C(=O)c2ccc(NC(=O)C3CCOCC3)cc2OC[C@@H](C)N(Cc2cccnc2)C[C@H]1C	inactive
C[C@@H]1CN([C@H](C)CO)C(=O)Cc2cc(NC(=O)Cc3ccccc3)ccc2O[C@@H]1CN(C)Cc1ccc(Cl)c(Cl)c1	active
C[C@H](CO)N1C[C@H](C)[C@H](CN(C)Cc2ccc(C(F)(F)F)cc2)Oc2ccc(NC(=O)Cc3cn(C)c4ccccc34)cc2C1=O	inactive
O=C(C[C@H]1CC[C@@H]2[C@H](COC[C@@H](O)CN2S(=O)(=O)c2ccc(Oc3ccccc3)cc2)O1)NCCN1CCCCC1	inactive
C[C@@H]1CN([C@H](C)CO)C(=O)c2cc(NC(=O)c3ccncc3)ccc2O[C@H]1CN(C)Cc1ccc2c(c1)OCO2	inactive
C[C@@H]1CN([C@H](C)CO)C(=O)Cc2cc(NC(=O)Nc3ccc(F)cc3)ccc2O[C@@H]1CN(C)Cc1ccc(-c2ccccc2)cc1	inactive
Cc1ccc(S(=O)(=O)N(C)C[C@@H]2OCCCC[C@H](C)Oc3ccc(NC(=O)Nc4ccc(C(F)(F)F)cc4)cc3C(=O)N([C@H](C)CO)C[C@@H]2C)cc1	inactive
C/C=C/c1cccc(-c2nc(C(=O)NCc3ccc(OC)cc3)cc3c2[C@@H](CCO)N([S@](=O)C(C)(C)C)C3)c1	inactive
C[C@@H]1CN([C@H](C)CO)C(=O)Cc2cc(NC(=O)CCCCCC(=O)Nc3ccccc3N)ccc2O[C@H]1CN(C)S(=O)(=O)c1cn(C)cn1	inactive
COc1ccccc1C#Cc1cnc2c(c1)C(=O)N([C@@H](C)CO)C[C@H](C)[C@H](CN(C)S(=O)(=O)c1cn(C)cn1)O2	inactive
C[C@@H]1CN([C@@H](C)CO)C(=O)c2cc(NS(=O)(=O)c3ccc(Cl)cc3)ccc2O[C@@H](C)CCCCO[C@H]1CN(C)S(=O)(=O)c1ccccc1	inactive
C[C@H](CO)N1C[C@H](C)[C@@H](CN(C)Cc2ccc(C(F)(F)F)cc2)Oc2ccc(NC(=O)Cc3ccccc3)cc2CC1=O	inactive
C(=N\c1cc(-c2ccccc2)nn1-c1ccccc1)/c1ccccc1	inactive
O=C(Nc1cccc2cccnc12)[C@@H]1[C@H](c2cc(Cl)cc(Br)c2)CC(=O)N1C(=O)OCc1ccccc1	active
C[C@H]1CN([C@@H](C)CO)C(=O)Cc2cc(NC(=O)NC3CCCCC3)ccc2O[C@H]1CN(C)Cc1ccc(Oc2ccccc2)cc1	active
COc1ccc(CN(C)C[C@@H]2Oc3ccc(NS(=O)(=O)c4cn(C)cn4)cc3C(=O)N([C@H](C)CO)C[C@@H]2C)cc1	inactive

SMILES	cytotoxicity call
C[C@H]1CN([C@@H](C)CO)C(=O)Cc2cc(NC(=O)Nc3ccc4c(c3)OCO4)ccc2O[C@@H]1CN(C)Cc1ccc(-c2ccccc2)cc1	active
CC#CC(=O)NS(=O)(=O)c1ccccc1	inactive
C/C=C/c1ccc2c(c1)O[C@@H](CN(C)S(=O)(=O)c1ccccc1OC)[C@H](C)CN([C@@H](C)CO)S2(=O)=O	inactive
C[C@@H]1CCCCO[C@@H](CN(C)Cc2ccc(C(=O)Nc3ccccc3N)cc2)[C@@H](C)CN([C@H](C)CO)C(=O)c2cc(NC(=O)NC3CCCCC3)ccc2O1	inactive
Cc1noc(C)c1NC(=O)Nc1ccc2c(c1)C(=O)N([C@H](C)CO)C[C@@H](C)[C@@H](CN(C)Cc1ccc3c(c1)OCO3)OCCCC[C@H](C)O2	inactive
CC(C)NC(=O)N(C)C[C@@H]1Oc2ccc(NC(=O)Nc3ccc4c(c3)OCO4)cc2C(=O)N([C@H](C)CO)C[C@H]1C	inactive
C[C@H](CO)N1C[C@H](C)[C@H](CN(C)C(=O)C2CCOCC2)Oc2cc(-c3ccc(F)cc3)ccc2S1(=O)=O	inactive
CC(C)NC(=O)N(C)C[C@@H]1Oc2ccc(NC(=O)NC3CCCCC3)cc2C(=O)N([C@@H](C)CO)C[C@@H]1C	inactive
CCOC(=O)N(C)C[C@H]1OCc2cn(nn2)CCCC(=O)N([C@H](C)CO)C[C@@H]1C	inactive
CCN1CCN(C2=C(NS(=O)(=O)c3ccc(Br)s3)C(=O)c3ccccc3C2=O)CC1	active
COCC#Cc1cnc2c(c1)C(=O)N([C@H](C)CO)C[C@H](C)[C@@H](CN(C)C(=O)Nc1ccc(OC)cc1)O2	inactive
Cc1ccc(S(=O)(=O)Nc2ccc3c(c2)CC(=O)N([C@H](C)CO)C[C@@H](C)[C@H](CN(C)Cc2ccc(C(F)(F)F)cc2)O3)cc1	inactive
C=CCOC[C@H]1NCCc2c1nnn2CC	inactive
O=C1O[C@@H](c2ccccc2)[C@@H](c2ccccc2)N2[C@@H](c3ccccc3OCCO)[C@]3(C(=O)Nc4ccc(C#CC5(O)CCCCCC5)cc43)[C@@H](C(=O)N3CCCCCCC3)[C@H]12	inactive
C[C@H](CO)N1C[C@H](C)[C@H](CN(C)S(=O)(=O)c2cccs2)OCCCC[C@H](C)Oc2ccc(NS(=O)(=O)c3cn(C)cn3)cc2C1=O	inactive
C[C@@H]1CN([C@H](C)CO)C(=O)c2cc(NC(=O)C3CCCCC3)ccc2O[C@@H](C)CCCCO[C@@H]1CN(C)Cc1ccc2c(c1)OCO2	active
COc1ccc(NC(=O)N(C)C[C@@H]2Oc3c(NC(=O)c4cc(C)nn4C)cccc3C(=O)N([C@@H](C)CO)C[C@@H]2C)cc1	inactive
CNC[C@H](O)c1ccc(O)c(O)c1	inactive
C[C@H]1CN([C@@H](C)CO)S(=O)(=O)c2ccc(C#CCN(C)C)cc2O[C@H]1CN(C)S(=O)(=O)c1cccc(F)c1	inactive
